Among the data in the supplement of paper PMC13380429 are morphology score and SARS-CoV-2 infection rate values, retold here.

For test [1], the system named is Vero E6 infected with SARS-CoV-2. Kind of test: morphology score (similarity to uninfected cells); higher = more like uninfected cells. The conditions noted are these: 24 h.
For test [2] the test system is unchanged. Kind of test: SARS-CoV-2 infection rate relative to infected DMSO; higher = more infection, active = 60 or less. The settings on record: 24 h.

As for `CN(C)c1nc(N(C)C)nc(N(C)C)n1` [altretamine] (10 µM), in test [1], the morphology score is -0.171. For the same molecule, the SARS-CoV-2 infection rate in test [2] is 114% (inactive).

The molecule `O=C(c1ccc(OCCCc2c[nH]cn2)cc1)C1CC1` [ciproxifan] (10 µM) gave a morphology score in test [1] of 0.181. Moreover, in test [2], the SARS-CoV-2 infection rate was 95.5% (inactive).

In turn, `COC(=O)c1ccc2c(c1)nc(NC(=O)c1ccccc1)n2CCCc1ccccc1` (10 µM) gave a morphology score in test [1] of 0.0334. For the same molecule, in test [2], the SARS-CoV-2 infection rate was 94.5% (inactive).

The molecule `Cc1c(C(=O)Nc2ccc(N3C[C@@H](C)O[C@@H](C)C3)nc2)cccc1-c1ccc(OC(F)(F)F)cc1` [sonidegib] (10 µM) yielded a morphology score in test [1] of -0.0039. Besides, in test [2], the SARS-CoV-2 infection rate is 108% (inactive).

As to `CN(C)C(=O)CCSC(SCCC(=O)O)c1cccc(/C=C/c2ccc3ccc(Cl)cc3n2)c1` (stereo not given) (10 µM), in test [1], the morphology score was found to be 0.011. The SARS-CoV-2 infection rate in test [2] was 108% (inactive).

In turn, `CCCCOc1nc(N)c2c(n1)N(Cc1cccc(CN3CCCC3)c1)CC(=O)N2` (10 µM) gave a morphology score in test [1] of -0.135. For the same molecule, in test [2], the SARS-CoV-2 infection rate was 106% (inactive).

On to `CCC(=N\O)/C(C)=C/c1ccc(F)cc1` (10 µM), for which the morphology score in test [1] was 0.0411. For the same molecule, the SARS-CoV-2 infection rate in test [2] was 110% (inactive).

In turn, `NS(=O)(=O)c1cc(C2(O)NC(=O)c3ccccc32)ccc1Cl` (stereo not given) [chlorthalidone] (10 µM) returned a morphology score in test [1] of 0.13. Besides, in test [2], the SARS-CoV-2 infection rate was 78.5% (inactive).

As for `N#Cc1cc(-c2n[nH]c(-c3ccncc3)n2)ccn1` [topiroxostat] (10 µM), the morphology score in test [1] was found to be 0.145. Moreover, in test [2], the SARS-CoV-2 infection rate was 94.5% (inactive).

`CCS(=O)(=O)N1CC(CC#N)(n2cc(-c3ncnc4[nH]ccc34)cn2)C1` [baricitinib] (10 µM) displayed a morphology score in test [1] of 0.418. Also, in test [2], the SARS-CoV-2 infection rate is 112% (inactive).

`Cc1csc(NC(=O)CSc2ccc(-c3ccccc3)nn2)n1` (10 µM) showed a morphology score in test [1] of 0.49. Also, the SARS-CoV-2 infection rate in test [2] is 68.5% (inactive).

`CCc1cc2cc(OC)c(OC)cc2c(Cc2ccccc2)n1` [moxaverine] (10 µM): the morphology score in test [1] is 0.495. For the same molecule, the SARS-CoV-2 infection rate in test [2] was 86% (inactive).

`O=C(O)c1nn(Cc2ccc(Cl)cc2Cl)c2ccccc12` [lonidamine] (10 µM) yielded a morphology score in test [1] of 0.0313. In test [2], the SARS-CoV-2 infection rate is 110% (inactive).

In test [1], `CCC(C)(Oc1ccc(C2(c3ccc(OC(C)(CC)C(=O)O)cc3)CCCCC2)cc1)C(=O)O` (stereo not given) [clinofibrate] (10 µM) came in with a morphology score of 0.0154. Also, in test [2], the SARS-CoV-2 infection rate is 112% (inactive).

`C[C@]12CC[C@H](O)C[C@H]1CC[C@@H]1[C@@H]2CC[C@]2(C)[C@@H](C3=CC(=O)OC3)CC[C@]12O` [digitoxigenin] (0.833333 µM) displayed a morphology score in test [1] of -0.0679. Moreover, the SARS-CoV-2 infection rate in test [2] is 108% (inactive).

`CN(C)CCN1C(=O)c2cccc3cc(N)cc(c23)C1=O` [amonafide] (0.833333 µM) yielded a morphology score in test [1] of 0.15. In addition, in test [2], the SARS-CoV-2 infection rate is 102% (inactive).

`CO[C@@H](C(=O)N1Cc2[nH]nc(NC(=O)c3ccc(N4CCN(C)CC4)cc3)c2C1)c1ccccc1` [danusertib] (10 µM) registered a morphology score in test [1] of 0.109. Also, in test [2], the SARS-CoV-2 infection rate was 115% (inactive).

In test [1], `C[C@@H]1C/C=C/C=C/C=C/C=C/[C@H](O[C@@H]2O[C@H](C)[C@@H](O)[C@H](N)[C@@H]2O)C[C@@H]2O[C@](O)(C[C@@H](O)C[C@H]3O[C@@H]3/C=C/C(=O)O1)C[C@H](O)[C@H]2C(=O)O` [natamycin] (10 µM) returned a morphology score of 0.0781. In addition, the SARS-CoV-2 infection rate in test [2] was 108% (inactive).

For `COC[C@H]1OC(=O)c2coc3c2[C@@]1(C)C1=C(C3=O)[C@@H]2CCC(=O)[C@@]2(C)C[C@H]1OC(C)=O` [wortmannin] (0.833333 µM), the morphology score in test [1] is 0.26. Besides, the SARS-CoV-2 infection rate in test [2] is 79.5% (inactive).

Molecule `Cc1[nH]c(=O)c(C#N)cc1-c1ccncc1` [milrinone] (10 µM) registered a morphology score in test [1] of 0.236. In test [2], the SARS-CoV-2 infection rate was 93.5% (inactive).

`C#C[C@]1(O)CC[C@H]2[C@@H]3CCC4=CC(=NO)CC[C@@H]4[C@H]3CC[C@@]21CC` (mixture of isomers) [norelgestromin] (10 µM) came in with a morphology score in test [1] of -0.0918. In test [2], the SARS-CoV-2 infection rate was 108% (inactive).

Consider `NCCCC[C@H](NC(=O)[C@@H]1CCCN1C(=O)[C@@H]1CSSC[C@H](N)C(=O)N[C@@H](Cc2ccc(O)cc2)C(=O)N[C@@H](Cc2ccccc2)C(=O)N[C@@H](CCC(N)=O)C(=O)N[C@@H](CC(N)=O)C(=O)N1)C(=O)NCC(N)=O` [lypressin] (10 µM), for which the morphology score in test [1] is 0.164. Further, the SARS-CoV-2 infection rate in test [2] is 91% (inactive).

The molecule `Cc1ccc(S(N)(=O)=O)cc1` [para-toluenesulfonamide] (10 µM) showed a morphology score in test [1] of -0.0434. For the same molecule, the SARS-CoV-2 infection rate in test [2] was 106% (inactive).

With `O=C(O)C1=C(CSc2nnnn2CS(=O)(=O)O)CS[C@@H]2[C@H](NC(=O)[C@H](O)c3ccccc3)C(=O)N12` [Cefonicid (sodium)] (10 µM), in test [1], the morphology score is -0.0671. For the same molecule, in test [2], the SARS-CoV-2 infection rate was 112% (inactive).

In turn, `C[C@@H]1c2ccccc2CN1CC1=NCCN1` (racemic) (10 µM) had a morphology score in test [1] of 0.0304. Moreover, the SARS-CoV-2 infection rate in test [2] was 92.5% (inactive).
